Results on 34 compounds are retold here after PubChem BioAssay (Tox21).

Experiment [1] addresses Aryl hydrocarbon receptor (Homo sapiens) (UniProt P35869). The experiment is described as follows: qHTS assay to identify small molecule that activate the aryl hydrocarbon receptor (AhR) signaling pathway (AID 743085). Also: nearly all actives have a fitted effect of over 15% in size. Also: potency is read from the fitted curve at half-maximal effect.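 As to activation: HG2L7.5c1 human HepG2 liver cells with stably integrated DRE-driven firefly reporter; series mostly up to about 70 µM.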 In outline:
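Luminescence read-out: ONE-Glo reagent, 30 min at room temperature, in HG2L7.5c1 HepG2 reporter cells treated 24 h at 37C. Viability was measured beforehand by CellTiter-Fluor fluorescence after 30 min at 37C.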
(In general: In qHTS, concentration-response curves come from the screen itself.)

The nature of experiment [2]: qHTS assay to identify small molecule that activate the aryl hydrocarbon receptor (AhR) signaling pathway - cell viability counter screen (AID 743086). Also: nearly all actives have a fitted effect of over 45% in size. Also: potency is read from the fitted curve at half-maximal effect. In outline: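 HepG2-AhR-luc (HG2L7.5c1) cells, 4000/well, were preincubated 5 h at 37C, exposed to compound in qHTS format for 24 hr at 37C, then given CellTiter-Fluor for 30 min; viability was read as fluorescence in the reporter wells.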

The target in experiment [3] is Peroxisome proliferator-activated receptor gamma (Homo sapiens) (UniProt P37231). The experiment is described as follows: qHTS assay to identify small molecule agonists of the peroxisome proliferator-activated receptor gamma (PPARg) signaling pathway (AID 743094; active = well fitted activation curve with a large enough effect in the signal ratio in the repeat runs, not every such curve was filed as active; the % refers to the signal ratio). In outline:
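Compounds dissolved in DMSO were added to PPARg UAS-bla HEK293H cells for 17 h at 37C, and reporter expression was quantified by fluorescence intensity after 1 h with LiveBLAzer B/G FRET substrate.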

Experiment [4] in a line: qHTS assay to identify small molecule antagonists of the peroxisome proliferator-activated receptor gamma (PPARg) signaling pathway - cell viability counter screen (AID 743194). Also: nearly all actives have a fitted effect of over 55% in size. Also: potency is read from the fitted curve at half-maximal effect. In outline:
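PPARg-UAS-bla HEK293H cells were plated, rested 5 h at 37 C, then treated with compounds plus rosiglitazone (50 nM final) for 17 h at 37 C; viability was then read by CellTiter-Glo luminescence after 30 min at room temperature.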

Experiment [5] in a line: qHTS assay for small molecule agonists of the antioxidant response element (ARE) signaling pathway (AID 743202; active = well fitted activation curve with a large enough effect in the signal ratio in the repeat runs, not every such curve was filed as active; the % refers to the signal ratio; also: potency is read from the fitted curve at half-maximal effect). In outline:
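Compounds delivered in DMSO to ARE-bla HepG2 cells (2,000 cells/well, pre-incubated 5 h) and left 16 h at 37 C. LiveBLAzer B/G FRET substrate then added for 2 h at RT before fluorescence reading.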

Experiment [6] is described as follows: qHTS assay for small molecule activators of the heat shock response signaling pathway - cell viability counter screen (AID 743209). Also: nearly all actives have a fitted effect of over 50% in size. Also: potency is read from the fitted curve at half-maximal effect. In outline:
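Readout: CellTiter-Glo luminescence, 30 min at room temperature. System: HSE-bla HeLa cells, 1500/well, plated overnight. Treatment: compounds in DMSO, 5 h at 37 C.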

A short description of experiment [7]: qHTS assay for small molecule activators of the heat shock response signaling pathway (AID 743210; active = well fitted activation curve with a large enough effect in the signal ratio in the repeat runs, with a control signal flat, not every such curve was filed as active; the % refers to the signal ratio;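 also: HeLa cells with beta-lactamase reporter driven by heat shock elements; series mostly up to about 63 µM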). In outline: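 Reporter gene assay: HeLa cells stably bearing an HSE-bla construct, compound treatment 5 h at 37 C, LiveBLAzer substrate 2.5 h at RT, fluorescence intensity.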
The nature of experiment [8]: qHTS assay for small molecule agonists of the antioxidant response element (ARE) signaling pathway - cell viability counter screen (AID 743203; calls by dose curve; also: nearly all actives have a fitted effect of over 55% in size; also: potency is read from the fitted curve at half-maximal effect). In outline:
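Following 16 hrs of compound treatment at 37C, HepG2 cells with an ARE-controlled beta-lactamase gene were lysed with CellTiter-Glo. Luminescence was read after 30 min at room temperature.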

Experiment [9] has as its target Peroxisome proliferator-activated receptor gamma (Homo sapiens) (UniProt P37231). Briefly: qHTS assay to identify small molecule antagonists of the peroxisome proliferator-activated receptor gamma (PPARg) signaling pathway (AID 743191; calls by dose curve; also: nearly all actives have a fitted effect of over 30% in size; also: potency is read from the fitted curve at half-maximal effect). In outline:
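GeneBLAzer PPARg UAS-bla HEK293H cells carrying a UAS-driven beta-lactamase reporter were plated at 3000 cells/well, preincubated 5 h at 37C, then given compound for 17 h at 37C; LiveBLAzer B/G FRET substrate was read after 1 h at room temperature.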

The nature of experiment [10]: qHTS assay to identify aromatase inhibitors - cell viability counter screen (AID 743084).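 Also: cells stimulated with testosterone during compound exposure; potency is read from the fitted curve at half-maximal effect; nearly all actives have a fitted effect of over 55% in size.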

Structures are written as SMILES. Records with an inconclusive call do not appear. A number with no mark means an inactive call. Activity calls are given as the source filed them. Unless noted, calls follow the shape of the dose curve; as a rule, active = well fitted curve in the direction sought with a large enough effect in the repeat runs; inconclusive = weak or mixed curves; inactive = no such curve, though single readings can be large; an effect the other way counts as inactive or inconclusive.

Sequence of Aryl hydrocarbon receptor (Homo sapiens) (P35869 whole entry, looked up): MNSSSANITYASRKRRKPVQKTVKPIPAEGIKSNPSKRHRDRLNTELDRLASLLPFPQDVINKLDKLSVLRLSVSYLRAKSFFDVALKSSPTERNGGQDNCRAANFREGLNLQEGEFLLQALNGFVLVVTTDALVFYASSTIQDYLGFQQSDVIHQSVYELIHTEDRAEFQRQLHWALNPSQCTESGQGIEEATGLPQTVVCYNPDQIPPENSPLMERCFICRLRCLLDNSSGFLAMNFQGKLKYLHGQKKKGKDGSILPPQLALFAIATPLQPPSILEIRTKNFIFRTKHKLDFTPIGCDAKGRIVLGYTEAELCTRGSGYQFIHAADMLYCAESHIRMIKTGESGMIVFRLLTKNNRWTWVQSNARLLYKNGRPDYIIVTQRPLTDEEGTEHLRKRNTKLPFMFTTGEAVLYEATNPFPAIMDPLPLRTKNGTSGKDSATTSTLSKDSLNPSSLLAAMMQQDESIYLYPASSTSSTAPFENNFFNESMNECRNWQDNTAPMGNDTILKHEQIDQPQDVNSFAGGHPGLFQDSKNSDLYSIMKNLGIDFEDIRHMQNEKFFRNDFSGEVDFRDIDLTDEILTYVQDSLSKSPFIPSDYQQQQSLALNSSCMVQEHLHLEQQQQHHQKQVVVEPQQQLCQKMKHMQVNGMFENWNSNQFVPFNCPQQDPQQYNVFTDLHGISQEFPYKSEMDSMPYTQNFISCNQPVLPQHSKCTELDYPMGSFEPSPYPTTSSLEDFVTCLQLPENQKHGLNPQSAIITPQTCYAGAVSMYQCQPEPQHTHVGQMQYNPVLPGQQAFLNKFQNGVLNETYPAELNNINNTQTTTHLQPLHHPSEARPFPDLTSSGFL
Sequence of Peroxisome proliferator-activated receptor gamma (Homo sapiens) (P37231 whole entry, looked up): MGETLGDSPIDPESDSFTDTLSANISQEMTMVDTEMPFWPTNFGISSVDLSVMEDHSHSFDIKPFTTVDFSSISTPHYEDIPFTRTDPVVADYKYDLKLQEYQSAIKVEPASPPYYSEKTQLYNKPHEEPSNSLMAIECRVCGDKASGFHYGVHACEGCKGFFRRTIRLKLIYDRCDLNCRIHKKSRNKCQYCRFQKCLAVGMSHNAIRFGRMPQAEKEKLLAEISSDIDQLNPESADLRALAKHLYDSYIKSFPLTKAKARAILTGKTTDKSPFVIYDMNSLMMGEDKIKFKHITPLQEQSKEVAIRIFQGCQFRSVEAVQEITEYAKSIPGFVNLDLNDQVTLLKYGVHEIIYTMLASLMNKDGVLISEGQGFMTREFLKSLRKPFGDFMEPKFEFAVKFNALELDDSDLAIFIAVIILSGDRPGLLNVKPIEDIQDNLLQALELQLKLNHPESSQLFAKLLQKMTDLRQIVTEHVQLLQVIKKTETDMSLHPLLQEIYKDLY

Regarding `CC(=O)OCC(=O)[C@@]1(OC(C)=O)[C@@H](C)C[C@H]2[C@@H]3C[C@H](F)C4=CC(=O)C=C[C@]4(C)[C@@]3(F)[C@@H](O)C[C@@]21C`, the Potency result in experiment [1], in experiment [2], in [4], in [5], in [6] and in [7] was “inactive” each time. The call in experiment [3] was inactive.

Take `CCC(=O)OCc1ccc(OC)cc1`: the Potency result in [2], in experiment [4], in experiment [8] and in experiment [6] was “inactive” in each case.

On to `CC(=O)N[C@@H](Cc1ccc(O)cc1)C(=O)O`, for which the Potency entry in experiment [2], in experiment [4], in experiment [5], in experiment [8], in experiment [6] and in [7] was “inactive” each time.

Take `CC/C=C\C/C=C\C/C=C\CCCCCCCC(=O)OCC`: the Potency result in experiment [2], in experiment [4] and in experiment [6] was “inactive” each time.

Regarding `CCO[Si](C)(CCCOCC1CO1)OCC` (centres undefined), the Potency entry in experiment [1], in experiment [2], in experiment [4], in experiment [8] and in [6] was “inactive” each time. Besides, the result in experiment [3] was inactive.

For `CCNc1nc(N)nc(Cl)n1`, the Potency entry in experiment [2], in experiment [4], in [5], in experiment [8], in [6] and in [7] was “inactive” each time.

For `CCCCCCCC/C=C/C(=O)O`, the Potency entry in experiment [4], in [5], in [6] and in experiment [7] was “inactive” in each case.

Turning to `Oc1cccc2[nH]ccc12`, the Potency result in experiment [9], in experiment [4], in experiment [8], in experiment [6] and in experiment [7] was “inactive” each time.

Turning to `CCOC(=O)Oc1ccc(CCNC(=O)[C@H](CCSC)NC(C)=O)cc1OC(=O)OCC`, the Potency result in [9], in experiment [4], in experiment [5], in experiment [8], in [6] and in [7] was “inactive” each time.

With `CCN(CC)C(=O)/C(C#N)=C/c1cc(O)c(O)c([N+](=O)[O-])c1`, the Potency entry in [1], in experiment [2], in experiment [9], in experiment [4], in [8] and in experiment [6] was “inactive” in each case.

Regarding `Cc1ccc2c(c1[N+](=O)[O-])C(=O)c1ccccc1C2=O`, the results for the Potency in experiment [1] and in experiment [5] were 30 µM (active) and 6.73 µM (active), respectively. The Potency entry in experiment [2], in [4], in [6] and in experiment [7] was “inactive” throughout.

As to `CCCCCCCC(=O)Oc1c(Br)cc(C#N)cc1Br`, the Potency result in experiment [2] and in [5] was “inactive” throughout. Besides, the Potency in experiment [9] was 34.5 µM (active).

For `CNS(=O)(=O)c1cc(C(=O)N2CCC(CCN3C4CCC3CC(n3c(C)nc5ccccc53)C4)(c3cccc(F)c3)CC2)c(Cl)cc1F` (centres undefined), the Potency result in [1] and in [6] was “inactive” in each case.

With `COC(=O)Nc1nc2ccc(C(=O)C3CC3)cc2[nH]1`, the Potency entry in [4], in experiment [5] and in [6] was “inactive” in each case.

On to `CN(C)CC/C=C1\c2ccccc2Sc2ccc(Cl)cc21`, for which the Potency entry in experiment [1], in experiment [6] and in [7] was “inactive” in each case. Besides, the compound was classed as inactive in experiment [3].

For `O=C(O)c1cccc(Oc2ccccc2)c1`, the Potency result in experiment [2], in experiment [9], in [4], in [5], in experiment [8] and in [6] was “inactive” in each case. The Potency entry in experiment [7] is “inactive”.

With `COc1ccc(-c2cc(=S)ss2)cc1`, the figures for the Potency in [1] and in [5] were 29.8 µM (active) and 13.3 µM (active), respectively. Further, the Potency result in experiment [9], in [4], in experiment [8] and in experiment [6] was “inactive” each time.

For `COc1ccc(-n2nc(C(F)F)cc2-c2ccc(S(C)=O)cc2)cc1` (centres undefined), the Potency entry in [1], in experiment [2], in [9], in experiment [4], in [5] and in experiment [8] was “inactive” each time. For the same compound, the Potency result in experiment [6] was “inactive”. Further, the compound was classed as inactive in [3].

In the case of `O=C(O)/C=C/c1ccc(O)c(O)c1`, the Potency entry in [1], in experiment [2], in experiment [4], in experiment [8], in [6] and in experiment [7] was “inactive” in each case. The compound was called inactive in experiment [3].

As to `CC(CCc1ccc(O)cc1)NCCc1ccc(O)c(O)c1` (centres undefined), the Potency result in [9], in experiment [4], in experiment [8] and in experiment [7] was “inactive” in each case.

For the compound `O[C@@H](CNC[C@H](O)[C@H]1CCc2cc(F)ccc2O1)[C@@H]1CCc2cc(F)ccc2O1`, the Potency result in [1], in experiment [6] and in [7] was “inactive” throughout. Moreover, the Potency in [2] was 26.6 µM (active); in experiment [4] it was 29.8 µM (active); in experiment [8] it was 21.1 µM (active).

`C=CCOC(=O)COCCC(C)C`: the Potency entry in experiment [1], in experiment [2], in experiment [9], in [4], in experiment [5] and in experiment [8] was “inactive” each time. Also, the Potency entry in experiment [6] and in experiment [7] was “inactive” throughout. Besides, the compound was classed as inactive in experiment [3].

`Nc1ccc(N=Nc2ccc(N)cc2)cc1`: the Potency in [5] is 2.43 µM (active). The Potency entry in experiment [8], in experiment [6] and in [7] was “inactive” throughout.

Turning to `CCN(CC)CC(=O)Nc1c(C)cccc1C(=O)OC`, the Potency result in experiment [4], in experiment [5], in [8], in [6] and in [7] was “inactive” throughout.

On to `CO[C@@H]1[C@@H](OC)[C@H](C)[C@@](O)(CC(=O)O)O[C@H]1[C@H](C)[C@H]1O[C@@]2(CC[C@@](C)([C@H]3CC[C@@](C)([C@@H]4O[C@@H]([C@H]5O[C@](C)(O)[C@H](C)C[C@@H]5C)C[C@@H]4OC4C[C@H](OC)[C@@H](OC)[C@H](C)O4)O3)O2)C[C@H](O)[C@H]1C` (some centres undefined), for which the Potency result in experiment [1] and in experiment [7] was “inactive” each time. In experiment [3], the call was inactive. For the same compound, the Potency in [4] is 8.41 µM (active); in experiment [6], 11.9 µM (active).

`CS(=O)(=O)c1ccc([C@@H](C[C@H]2CCC(=O)C2)C(=O)Nc2cnccn2)cc1Cl`: the Potency result in experiment [1], in [2], in [9], in experiment [4], in experiment [8] and in experiment [6] was “inactive” each time. In addition, the outcome in experiment [3] was inactive.

With `CCOC(=O)N1CCC(Nc2ccc(Cl)cc2N)CC1`, the Potency result in experiment [4], in experiment [8] and in [6] was “inactive” in each case. For the same compound, the Potency in experiment [5] is 7.5 µM (active).

`Cc1cc(CCCOc2c(C)cc(-c3noc(C(F)(F)F)n3)cc2C)on1`: the Potency result in [9], in experiment [4], in [8] and in experiment [7] was “inactive” throughout.

Take `CCCCCCC(O)CCCCCCCCCCC(=O)OC` (centres undefined): the Potency entry in [2], in [5], in [8] and in [6] was “inactive” each time.

As for `CCOc1ncc(F)c(=O)[nH]1`, the Potency result in [9], in [4], in experiment [5], in experiment [8] and in [6] was “inactive” in each case.

In the case of `CCCCCCCCCCCCCCCCCC(=O)OCC(CC)CCCC` (centres undefined), the Potency result in [1], in experiment [2], in [9], in experiment [4], in experiment [8] and in experiment [6] was “inactive” throughout. For the same compound, the Potency entry in experiment [7] was “inactive”. In addition, the outcome in experiment [3] was inactive.

Consider `O=C(CCS)OCC(COC(=O)CCS)(COC(=O)CCS)COC(=O)CCS`, for which the Potency result in experiment [1] and in [2] was “inactive” throughout.

`COc1cc(NCc2ccc3nc(N)nc(N)c3c2C)cc(OC)c1OC`: the results for the Potency in experiment [1], in experiment [2] and in [8] were 29.8 µM (active), 29.8 µM (active) and 0.0376 µM (active), respectively. The Potency result in [6] and in [7] was “inactive” in each case.

On to `CN1CCCN(C(c2ccccc2)c2ccc(Cl)cc2)CC1` (centres undefined), for which the Potency in experiment [10] is 21.1 µM (active). Further, the Potency result in experiment [6] and in [7] was “inactive” throughout.
